SMILES strings stand for the structures. The panel holds about 83,000 compounds, 20% with a hit somewhere; the sample as a whole holds those more often.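 Interpretation: 100, growth as untreated; towards 0, rising growth inhibition; 0, no net growth; 0 to -100, cell death. Compounds scoring below 10 were considered active.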 The source made the active and inactive calls.

The test system of the assay is HCC-2998 colon. In words: NCI-60 one-dose screen, 48 h (100 = growth as untreated, 0 = no growth, -100 = all killed). The conditions noted are these: 10 µM unless noted.
In the case of `CC1(C)CC(=O)C2=C(C1)C(c1ccc(Cl)cc1)n1ncc(C#N)c1N2` (stereo not given), the growth was 107% (inactive).
The figure for `CCOC(=O)C1=C(CCl)N(C)C(=O)NC1c1ccc2c(c1)OCO2` (stereo not given) is 94.6% (inactive).
With `COc1ccc(-c2cc(C(=O)N3N=C(c4ccc(N)cc4)CC3c3ccc(Cl)cc3)c3ccccc3n2)cc1` (stereo not given), the growth is 21.5% (inactive).
The figure for `Cn1cc(-c2csc(-c3cn(C)c4ccccc34)n2)c2cnccc21` is -63.4% (active); for `CC(C)c1ccc2c(c1)CC[C@H]1[C@](C)(C(=O)OCC#CCN3CCCC3)CCC[C@]21C` it is 86.9% (inactive); for `Cc1cc(=O)n(C(=S)Nc2ccc(Cl)cc2)c2cc(O)ccc12` it is 100% (inactive).
On to `O=C1Nc2ccc(Cl)cc2/C1=C/c1ccc[nH]1`, for which the growth was 65.8% (inactive).
The figure for `COc1nc(/C=C\Nc2ccc3c(c2)OCCOCCOCCOCCO3)nc(OC)n1` is 98.2% (inactive); for `CC1=C2CC/C(C)=C/CC[C@]3(C)O[C@H]3CC/C(C)=C/[C@H]2OC1` it is 99.6% (inactive); for `CCN1C(=O)N(CC)C2C1NN=c1s/c(=C\c3ccc(OC)cc3)c(=O)n12` (stereo not given) it is 15.4% (inactive).
As to `Cc1nn(C)c2ncnc(N/N=C/c3cccc(O)c3O)c12`, the growth is 38.2% (inactive).
For the molecule `CC(C)C1C2=C(NCCN1C(=O)c1ccncc1)C(C)(C)N(Cc1ccccc1)C2=O` (stereo not given), the growth was 100% (inactive).
The figure for `CN(C)c1ccc(C(=S)c2ccc(N(C)C)cc2)cc1` is 70.6% (inactive); for `CSc1ccc(N2C(=N)C(=S)N(c3ccc(C)cc3)C2=O)cc1` it is 104% (inactive); for `CCOC(=O)C/C(=N\Nc1cc(=O)[nH]c2ccc(C)cc12)C(=O)OCC` it is 102% (inactive).

Values taken from PubChem BioAssay (NCI).
